This note sets out measurements from PubChem BioAssay (Tox21).

Records with an inconclusive call do not appear. The source holds several records for some structures; these can differ, active in one and inactive in another. Calls of active or inactive are those of the source. Unless noted, calls come from the whole dose curve.

Test [1] in a line: Nuclear factor erythroid 2-related factor 2/antioxidant responsive element (Nrf2/ARE) small molecule agonists: qHTS cell viability counter screen in human keratinocytes (AID 1919968; active = well fitted curve in the direction sought with a large enough effect in the repeat runs; an effect the other way counts as inactive or inconclusive; note: nearly all actives have a fitted effect of over 55% in size). The gist of the method:
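Cells of the KeratinoSens line were plated at 1,500 per well and left for 5 h before compound transfer from DMSO stocks. After a 23 h incubation (37 C, 5% CO2), CellTiter-Fluor was added. Signal was taken as fluorescence intensity 1 h later.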
(Quantitative high-throughput screening tests each substance at several concentrations.)

A short description of test [2]: Nuclear factor erythroid 2-related factor 2/antioxidant responsive element (Nrf2/ARE) small molecule agonists: luciferase reporter gene qHTS assay in human keratinocytes (AID 1919969). Note: nearly all actives have a fitted effect of over 35% in size. Note: potency is the fitted concentration of half-maximal effect.
For test [3], the target named is Gonadotropin-releasing hormone receptor (Homo sapiens) (UniProt P30968). In words: Human gonadotropin-releasing hormone receptor (GnRHR) small molecule agonists, calcium flux assay in GnRHR-HEK293 cells (AID 1920063). Note: nearly all actives have a fitted effect of over 35% in size. The gist of the method: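 Compounds dissolved in DMSO are pin-transferred onto dye-loaded GnRHR-HEK293 cells, which were seeded 18 h before at 37 C/5% CO2. Calcium signal is read as fluorescence intensity at 1 s intervals for 3 min.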
Sequence of Gonadotropin-releasing hormone receptor (Homo sapiens) (P30968 whole entry, looked up): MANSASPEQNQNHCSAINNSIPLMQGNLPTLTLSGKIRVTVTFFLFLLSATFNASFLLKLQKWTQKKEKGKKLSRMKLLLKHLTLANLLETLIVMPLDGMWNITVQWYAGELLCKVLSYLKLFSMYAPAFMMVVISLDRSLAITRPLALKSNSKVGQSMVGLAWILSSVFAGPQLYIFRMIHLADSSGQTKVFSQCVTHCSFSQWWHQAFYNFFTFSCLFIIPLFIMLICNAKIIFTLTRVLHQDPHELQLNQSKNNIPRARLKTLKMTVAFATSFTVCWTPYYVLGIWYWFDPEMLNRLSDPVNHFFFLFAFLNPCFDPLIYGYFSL
On the technique in general: Calcium assays in cells follow changes in intracellular calcium, usually with a dye or a luminescent sensor.

Test [4] deals with KiSS-1 receptor (Homo sapiens) (UniProt Q969F8). In words: Human kisspeptin (KISS1R) small molecule agonists, calcium flux assay in KISS1R-HEK293 cells (AID 1920064; active = well fitted curve in the direction sought with a large enough effect in the repeat runs; an effect the other way counts as inactive or inconclusive). The procedure, abridged: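 Cell line: HEK293, stable human KISS1R. Dye loading 1 h at 37 C after 18 h culture. Read: kinetic fluorescence, 480/540 nm, 3 min at 1 s intervals.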
Sequence of KiSS-1 receptor (Homo sapiens) (Q969F8 whole entry, looked up): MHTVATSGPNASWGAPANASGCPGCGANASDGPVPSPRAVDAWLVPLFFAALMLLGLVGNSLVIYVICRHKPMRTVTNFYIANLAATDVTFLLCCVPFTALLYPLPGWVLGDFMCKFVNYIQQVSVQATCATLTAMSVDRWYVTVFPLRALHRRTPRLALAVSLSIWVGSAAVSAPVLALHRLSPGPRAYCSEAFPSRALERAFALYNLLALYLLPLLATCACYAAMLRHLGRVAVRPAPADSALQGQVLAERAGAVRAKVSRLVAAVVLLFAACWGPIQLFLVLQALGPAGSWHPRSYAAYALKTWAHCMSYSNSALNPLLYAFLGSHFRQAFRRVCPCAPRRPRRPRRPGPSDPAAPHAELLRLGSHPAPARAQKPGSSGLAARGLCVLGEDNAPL
The nature of test [5]: p53 small molecule agonists, cell-based qHTS assay with human liver microsomes (AID 1963577). The gist of the method: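 Compounds act here after metabolic activation: human liver microsomes and NADPH, both at 0.5 mg/mL final, were co-added to p53RE-bla cells. Incubation ran 16 h at 37 C, followed by LiveBLAzer detection.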
A short description of test [6]: p53 small molecule agonists, cell-based qHTS assay with rat liver microsomes (AID 1963578). The gist of the method: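 Read-out is beta-lactamase reporter fluorescence (LiveBLAzer, 2 h, room temperature, dark) in p53RE-bla cells treated 16 h at 37 C with compound, rat liver microsomes and NADPH, both 0.5 mg/mL final.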
Test [7] is described as follows: p53 small molecule agonists, cell-based qHTS assay with human liver microsomes: qHTS cell viability counter screen (AID 1963579). Note: nearly all actives have a fitted effect of over 45% in size. The gist of the method:
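Cells carrying the p53 response-element beta-lactamase reporter are treated for 16 h at 37 C with test compounds in the presence of human liver microsomes and NADPH (both 0.5 mg/mL final); ATP-based CellTiter-Glo luminescence then reports viability.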

A short description of test [8]: p53 small molecule agonists, cell-based qHTS assay with rat liver microsomes: qHTS cell viability counter screen (AID 1963580). Note: nearly all actives have a fitted effect of over 45% in size. The gist of the method: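 Counter screen for cytotoxicity under metabolic activation: rat liver microsomes and NADPH, 0.5 mg/mL final each, added with compounds to p53RE-bla HCT-116 cells; 16 h at 37 C, then ATP luminescence read.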
Test [9] can be described thus: p53 small molecule agonists, cell-based qHTS assay (AID 1963582; active = well fitted activation curve with a large enough effect in the signal ratio in the repeat runs, not every such curve was filed as active; the % refers to the signal ratio). The gist of the method: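 16 h compound exposure (37 C) of p53 response element–bla cells, preceded by 5 h recovery at 37 C/5% CO2; read-out via LiveBLAzer B/G FRET substrate, 2 h RT, fluorescence intensity.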
Test [10] in a line: cAMP Responsive Elements (CRE) small molecule agonists, cell-based qHTS assay (AID 1963590). The procedure, abridged: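 HEK 293T cells stably bearing CRE-bla were plated at 2,000 cells per well and rested 18 h. Compounds, positive controls or DMSO were added for 3 h at 37 C. LiveBLAzer B/G substrate was then loaded for 2 h at room temperature.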
In test [11] the target is Beta-2 adrenergic receptor (Homo sapiens) (UniProt P07550). Kind of test: Adrenergic beta2 receptor (ADRB2) small molecule antagonists, cell-based qHTS assay (AID 1963592). Note: series mostly up to about 92 µM; nearly all actives have a fitted effect of over 50% in size. The procedure, abridged: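 Assay format: CHO-ADRB2 cells, 18-20hr seeding at 37C/5% CO2, then compound plus 1nM isoproterenol agonist mix for 0.5hr RT. Homogeneous time-resolved fluorescence cAMP detection after 1hr, expressed as 665/615 nm ratio.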
Sequence of Beta-2 adrenergic receptor (Homo sapiens) (P07550 whole entry, looked up): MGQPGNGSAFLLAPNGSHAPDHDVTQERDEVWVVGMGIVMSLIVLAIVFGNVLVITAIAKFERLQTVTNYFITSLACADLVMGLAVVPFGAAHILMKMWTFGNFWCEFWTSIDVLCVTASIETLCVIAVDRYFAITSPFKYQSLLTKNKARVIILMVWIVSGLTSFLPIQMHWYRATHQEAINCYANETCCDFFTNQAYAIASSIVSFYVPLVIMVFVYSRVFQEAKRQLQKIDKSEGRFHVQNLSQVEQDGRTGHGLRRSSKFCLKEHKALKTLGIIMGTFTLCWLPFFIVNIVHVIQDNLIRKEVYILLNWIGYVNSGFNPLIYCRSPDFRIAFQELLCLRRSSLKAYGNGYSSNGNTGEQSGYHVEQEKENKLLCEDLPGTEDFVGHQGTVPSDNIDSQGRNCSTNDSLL

Test [12] shares this target. In words: Adrenergic beta2 receptor (ADRB2) small molecule agonists, cell-based qHTS assay (AID 1963593).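 Note: CHO cells stably overexpressing human ADRB2.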 The procedure, abridged:
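CHO cells stably over-expressing ADRB2 were plated overnight at 37C, then dosed with compounds plus a stimulation mix containing 100uM IBMX and 25uM Ro-20-1724 for 0.5hr at room temperature. cAMP was measured by HTRF competition, 1hr.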

Test [13] addresses D(2) dopamine receptor (Homo sapiens) (UniProt P14416). Kind of test: Dopamine D2 receptor (DRD2) small molecule agonists, cell-based qHTS assay (AID 1963594). Note: nearly all actives have a fitted effect of over 35% in size. The gist of the method:
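HEK293 cells stably expressing DRD2 were cultured 24 h at 37 C, then given Ro20-1724 (0.1 mM final) and compounds for 10 min at room temperature. NKH477 (200nM) was then added for 30 min. cAMP was read by HTRF.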

The nature of test [14]: p53 small molecule agonists, cell-based qHTS assay: qHTS cell viability counter screen (AID 1963581). Note: nearly all actives have a fitted effect of over 45% in size. The gist of the method:
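ATP content measured by luminescence in HCT-116 p53RE-bla cells treated 16 h at 37 C, same wells as the reporter screen.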

Test [15] addresses 5-hydroxytryptamine receptor 2A (Homo sapiens) (UniProt P28223). In words: 5-hydroxytryptamine receptor 2A (HTR2A) small molecule antagonists, cell-based qHTS assay (AID 1963586). Note: nearly all actives have a fitted effect of over 45% in size. The procedure, abridged:
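CHO cells stably expressing human HTR2A were plated for 18 h at 37 C, then loaded with calcium dye for 1 h. Compounds were preincubated 5 min at room temperature before DOI (4 nM solution) was added. Kinetic fluorescence was read for 3 min.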

Test [16] has the same target. In words: 5-hydroxytryptamine receptor 2A (HTR2A) small molecule agonists, cell-based qHTS assay (AID 1963587). Note: nearly all actives have a fitted effect of over 30% in size. The gist of the method: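 HTR2A-CHO cells, plated 18 h at 37 C/5% CO2, dye-loaded 1 h at 37 C; compounds in DMSO added by pin tool (agonist mode). Intracellular calcium flux read as kinetic fluorescence on FDSS over 2 min at 1 s intervals.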
Test [17] has as its target Muscarinic acetylcholine receptor M1 (Homo sapiens) (UniProt P11229). Kind of test: Cholinergic receptor muscarinic 1 (CHRM1) small molecule antagonists, cell-based qHTS assay (AID 1963588). Note: nearly all actives have a fitted effect of over 40% in size. The procedure, abridged: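 Compounds were tested at 15 concentrations in three independent runs. Dye-loaded CHRM1-CHO cells were exposed 5 min at room temperature before stimulation by acetylcholine added at 50nM. Intracellular calcium was read kinetically on FDSS for 3 min.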

For test [18] the target is unchanged. In words: Cholinergic receptor muscarinic 1 (CHRM1) small molecule agonists, cell-based qHTS assay (AID 1963589). Note: nearly all actives have a fitted effect of over 35% in size. The gist of the method: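 Homogeneous fluorescence calcium flux, agonist mode. Human M1-expressing CHO cells; compound dosed at 15 concentrations, three independent runs; signal sampled every 1 sec.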
Test [19] can be described thus: cAMP Responsive Elements (CRE) small molecule antagonists, cell-based qHTS assay (AID 1963591; active = well fitted inhibition curve with a large enough effect in the signal ratio in the repeat runs, not every such curve was filed as active; the % refers to the signal ratio). The gist of the method:
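First, CRE-bla HEK293T cells settled 18 h at 37 C. Next, compound and 0.25 uM final NKH477 were applied for 3 h. Last, LiveBLAzer B/G substrate was loaded for 2 h at room temperature.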

Test [20] concerns the target D(2) dopamine receptor (Homo sapiens) (UniProt P14416). In words: Dopamine D2 receptor (DRD2) small molecule antagonists, cell-based qHTS assay (AID 1963595; active = well fitted inhibition curve with a large enough effect in the signal ratio in the repeat runs, with a control signal flat; the % refers to the signal ratio). The procedure, abridged: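 Antagonism was scored as restored cAMP in HEK293-DRD2 cells. These cells were stimulated with 200 nM NKH477 and 12 nM quinpirole for 30 min at room temperature, in the presence of 0.1 mM Ro20-1724.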

Sequence of D(2) dopamine receptor (Homo sapiens) (P14416 whole entry, looked up): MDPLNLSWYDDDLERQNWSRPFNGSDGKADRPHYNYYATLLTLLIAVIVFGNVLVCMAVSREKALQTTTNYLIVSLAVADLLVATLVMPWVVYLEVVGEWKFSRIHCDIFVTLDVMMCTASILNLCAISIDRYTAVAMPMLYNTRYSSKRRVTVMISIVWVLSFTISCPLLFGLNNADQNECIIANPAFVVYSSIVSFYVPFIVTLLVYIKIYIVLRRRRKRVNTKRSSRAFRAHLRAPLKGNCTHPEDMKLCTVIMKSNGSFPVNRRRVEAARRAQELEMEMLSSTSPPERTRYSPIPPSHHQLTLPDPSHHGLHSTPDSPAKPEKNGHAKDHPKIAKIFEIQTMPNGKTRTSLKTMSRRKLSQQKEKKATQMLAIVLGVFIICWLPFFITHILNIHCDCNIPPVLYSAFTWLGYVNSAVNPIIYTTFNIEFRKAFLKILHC
Sequence of Muscarinic acetylcholine receptor M1 (Homo sapiens) (P11229 whole entry, looked up): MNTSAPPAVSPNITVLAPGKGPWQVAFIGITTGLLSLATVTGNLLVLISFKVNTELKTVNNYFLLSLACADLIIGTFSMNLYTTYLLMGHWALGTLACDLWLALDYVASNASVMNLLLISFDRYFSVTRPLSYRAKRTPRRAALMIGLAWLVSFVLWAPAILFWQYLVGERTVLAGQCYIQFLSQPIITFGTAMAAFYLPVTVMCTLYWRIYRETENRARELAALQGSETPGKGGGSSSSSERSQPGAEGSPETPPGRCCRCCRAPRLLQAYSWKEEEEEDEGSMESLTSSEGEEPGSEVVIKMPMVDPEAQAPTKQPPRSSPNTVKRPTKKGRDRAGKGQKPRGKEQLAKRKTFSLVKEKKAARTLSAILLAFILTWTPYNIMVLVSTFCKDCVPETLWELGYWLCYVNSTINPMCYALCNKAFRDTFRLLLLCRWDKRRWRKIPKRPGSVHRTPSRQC
Sequence of 5-hydroxytryptamine receptor 2A (Homo sapiens) (P28223 whole entry, looked up): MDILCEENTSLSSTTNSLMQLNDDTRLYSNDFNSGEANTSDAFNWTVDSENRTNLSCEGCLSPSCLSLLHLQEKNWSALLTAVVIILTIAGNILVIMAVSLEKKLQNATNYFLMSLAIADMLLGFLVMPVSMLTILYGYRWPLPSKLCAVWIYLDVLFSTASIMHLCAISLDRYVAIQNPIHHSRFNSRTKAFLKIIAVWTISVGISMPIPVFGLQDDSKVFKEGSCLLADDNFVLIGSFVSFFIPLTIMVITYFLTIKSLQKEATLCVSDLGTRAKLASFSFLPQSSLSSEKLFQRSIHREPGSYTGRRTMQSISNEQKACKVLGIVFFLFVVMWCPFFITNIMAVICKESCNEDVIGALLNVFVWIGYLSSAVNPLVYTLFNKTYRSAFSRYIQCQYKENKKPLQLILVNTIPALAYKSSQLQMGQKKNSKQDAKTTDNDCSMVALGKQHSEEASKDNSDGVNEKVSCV

As to `O=C(O)CCCCC1CCSS1` (stereo not given), the Potency result in test [1], in test [3], in [4], in test [5], in test [6] and in test [7] was “inactive” in each case. Further, the Potency entry in [8], in [9], in [10], in [11], in test [12] and in test [13] was “inactive” each time. Further, the Potency in test [2] was 5.44 µM (active) and inactive.

On to `CCN(CC)C(=O)c1cccc(C)c1`, for which the Potency result in test [1], in test [2], in [3], in test [4], in test [7] and in [8] was “inactive” throughout. For the same compound, the Potency result in test [14], in test [15], in test [16], in test [17], in test [18] and in test [10] was “inactive” in each case. The Potency result in [19], in [11], in test [12] and in [20] was “inactive” throughout.

As for `OB(O)O`, the Potency result in test [1], in [2], in test [3], in test [5], in test [6] and in test [7] was “inactive” throughout. Besides, the Potency result in [8], in test [14], in test [9], in test [15], in [16] and in [17] was “inactive” each time. Moreover, the Potency entry in test [18], in [10], in [19], in [11] and in test [12] was “inactive” in each case.

For the compound `CCCCCCCCC`, the Potency result in test [1], in [2], in test [3], in test [5], in test [6] and in [7] was “inactive” each time. Besides, the Potency entry in [8], in test [14], in test [9], in test [15], in [16] and in [17] was “inactive” in each case. Also, the Potency result in [18], in [10], in test [19], in test [11], in test [13] and in test [20] was “inactive” in each case.

Take `CCc1cccc(CC)c1N`: the Potency result in test [1], in [2], in [3], in test [5], in test [6] and in test [7] was “inactive” in each case. Moreover, the Potency entry in [8], in test [14], in test [15], in [16], in test [17] and in test [18] was “inactive” throughout. For the same compound, the Potency result in test [10], in test [19], in test [11], in [12], in test [13] and in test [20] was “inactive” in each case.

With `Cc1ccc(C(=O)O)o1`, the Potency entry in [1], in test [2], in test [3], in [4], in test [8] and in test [14] was “inactive” each time. For the same compound, the Potency entry in [15], in test [16], in test [17], in test [18], in [10] and in test [19] was “inactive” in each case. The Potency result in test [11], in [12], in test [13] and in test [20] was “inactive” throughout.

Turning to `CCCN(CCC)C(=O)SCC`, the Potency result in test [1], in test [2], in test [3], in test [4], in [5] and in [6] was “inactive” throughout. For the same compound, the Potency entry in test [7], in test [8], in test [9], in [15], in test [16] and in [17] was “inactive” each time. In addition, the Potency result in test [18], in [10], in test [19], in [11], in [12] and in test [13] was “inactive” each time. Further, the Potency entry in [20] was “inactive”.

In the case of `CCC[C@H](N[C@@H](C)C(=O)N1[C@H](C(=O)O)C[C@@H]2CCCC[C@@H]21)C(=O)OCC`, the Potency entry in test [1], in test [2], in test [3], in [4], in test [5] and in test [6] was “inactive” each time. Moreover, the Potency result in test [14], in [9], in [15], in [16], in test [17] and in test [18] was “inactive” each time. Also, the Potency entry in test [10], in [19], in test [11], in test [12], in test [13] and in test [20] was “inactive” in each case.
